Experimental data: PubChem BioAssay AID1626 (SRMLSC, 2009)
Among all 220,000 compounds or so, about 2,000 (0.91%) were called active. Another 2% or so got no clear call; they are omitted. Not all results are given here. Potency and affinity values are given separately. A number with no mark means an inactive call. Cut-off read from the data, not from the text of the source: inconclusive = inhibition above about 80% without an active follow-up result; inactive = below that; test concentration not stated here.

Assay: M. tuberculosis H37Rv growth inhibitors, H37Rv strain (AID 1626);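 note: bacteria incubated seven days before Alamar blue readout; 0% = bacteria only wells and 100% = bacteria with antibiotic wells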
Details: hits give high values, concentration not given here

Row | Compound | inhibition [%]
1 | COc1ccc2nc(C)cc(Sc3nc4ccccc4s3)c2c1 | 0.98
2 | COc1ccc(Cl)cc1N1C(=O)C2CCCN2C1c1sccc1C (stereo not given) | -9.7
3 | CCCCC(Sc1nc(N)c(NC(=O)c2ccc(OC)cc2)c(=O)[nH]1)C(=O)O (stereo not given) | -2.8
4 | Cc1ccc(OCC(=O)Nc2ccc(S(=O)(=O)Nc3ccccn3)cc2)c(C)c1 | -1.52
5 | COc1ccc(/C=N/NC(=O)C(C)Sc2ccccn2)cc1[N+](=O)[O-] (stereo not given) | -3.03
6 | CCOc1cccc(CN2CCCC(CCC(=O)NCc3ccccc3F)C2)c1O (stereo not given) | -1.53
7 | CC1CCc2c(sc3nc(CSc4nnnn4C)[nH]c(=O)c23)C1 (stereo not given) | 42.6
8 | CCCCNC(=O)Nc1cnn(CC)c1C(N)=O | -2.68
9 | O=C1O/C(=C/c2ccccc2)c2ccccc21 | 2.2
10 | O=C1O/C(=C\c2ccccc2)c2ccccc21 | 1.65
11 | Nc1nnc(SCC(=O)N2CCN(c3ccccc3)CC2)n1-c1ccccc1 | -16.5
12 | Cc1[nH]nc2c1C(=O)CCC2 | -7.75
13 | O=c1ccnc(Sc2ncccc2[N+](=O)[O-])[nH]1 | 7.87
14 | CC(C)(C)c1csc(Sc2ncccc2[N+](=O)[O-])n1 | 7.08
15 | Nc1nnc(Sc2ccc(Cl)cc2[N+](=O)[O-])s1 | 6.61
16 | CC(C)(C)n1cnnc1Sc1ncccc1[N+](=O)[O-] | -0.66
17 | Cc1ccc(N/C=C(\C#N)S(=O)(=O)c2ccccc2)cc1 | 1.01
18 | CC(=O)c1cc(-c2ccc(F)cc2)n(CCC(=O)Nc2cc(C)[nH]n2)c1C | 5.45
19 | Cn1c(N)c(-c2nc3cccnc3n2C)sc1=S | 2.49
20 | COc1cccc(OC)c1C(=O)Nc1cc(C)nn1-c1nc2ccccc2[nH]1 | 53.2
21 | Cc1cc(NC(=O)c2ccccc2F)n(-c2nc3ccccc3[nH]2)n1 | 55.8
22 | Cc1cc(NC(=O)c2ccc(C)s2)n(-c2nc3ccccc3[nH]2)n1 | 83.6
23 | O=C(Nc1nc2ccccc2[nH]1)c1cccs1 | 56.3
24 | COc1ccc(C(=O)Nc2cc(C)nn2-c2nc3ccccc3[nH]2)c(OC)c1 | 57.3
25 | Cc1cc(NC(=O)c2cccs2)n(-c2nc3ccccc3[nH]2)n1 | 94.8

Row | Compound | inhibition [%]
26 | CC(=O)Nc1nc2ccccc2[nH]1 | -9.36
27 | Cc1cc(NC(=O)c2ccccc2)n(-c2ccccc2)n1 | -5.06
28 | OCC1(Cc2ccccc2)CCN(Cc2ccc(C(F)(F)F)cc2)CC1 | 10.2
29 | CC1(C)C(c2ccc(Cl)cc2)=[N+]([O-])C2(CCCC/C2=N\O)N1O (stereo not given) | 2.14
30 | O=C(N/N=C/c1cc(Br)cs1)c1ccc2c(c1)OCCO2 | 6.73
31 | O=C(CSc1nnc(-c2ccco2)n1CC1CCCO1)c1ccc(F)cc1 (stereo not given) | -15.7
32 | N#CCSc1nc2ccccc2c(=O)n1CC1CCCC1 | -2.18
33 | CC(Sc1ccc(Br)cc1)C(N)=O (stereo not given) | -7.76
34 | Cc1nc(N(C)C)c2sc(=S)n(-c3ccccc3)c2n1 | 0.72
35 | C/C(=N\NS(=O)(=O)c1ccc([N+](=O)[O-])cc1)c1ccc(NC(=O)c2ccco2)cc1 | -1.1
36 | C=CCNC(=O)CSc1nnc(-c2ccccc2Br)n1-c1cccc(C(F)(F)F)c1 | 5.16
37 | O=C(Nc1nc2ccccc2[nH]1)c1ccc([N+](=O)[O-])cc1 | 75
38 | Cc1cc(C)c(OCC(=O)Nc2nc3ccccc3[nH]2)c(C)c1 | 9.75
39 | Cc1cc(NC(=O)c2ccc(F)cc2F)n(-c2nc3ccccc3[nH]2)n1 | 4.49
40 | COc1cccc(C(=O)Nc2nc3ccccc3[nH]2)c1 | 46.1
41 | Cc1cc(NC(=O)/C=C/c2ccccc2Cl)n(-c2nc3ccccc3[nH]2)n1 | 66.7
42 | O=C(NCCc1nc2ccccc2[nH]1)c1ccc(Cl)c([N+](=O)[O-])c1 | -1.68
43 | COc1cc(C(=O)Nc2nc3ccccc3[nH]2)cc(OC)c1OC | 75.8
44 | CCOc1ccccc1OCC(=O)Nc1nc2ccccc2[nH]1 | 9.65
45 | COCCn1c(SCC(=O)Nc2sc(C)c(C)c2C#N)nnc1-c1ccc(OC)cc1 | -11.5
46 | CC(C)(C)C1CCc2onc(C(=O)O)c2C1 (stereo not given) | -7.72
47 | C/C(=N\NC(=O)Cc1c(C)[nH][nH]c1=O)c1ccc2ccccc2c1 | -1.62
48 | CC(C)C(=O)NNC(=O)c1cc2sccc2s1 | -9.47
49 | Cc1cc(Br)c(NC(=O)CCl)c(Br)c1 | 10
50 | CC(=O)Nc1sc(N/N=C\c2ccco2)nc1-c1cccs1 | 2.35

Row | Compound | inhibition [%]
51 | Cc1ccc(CONC(=O)c2ccc(OC(F)F)cc2)cc1 | -0.18
52 | CC1(C)C(c2ccccc2)=[N+]([O-])CN1O | -10.2
53 | Cc1cc(C)n(-c2nc3ccccc3[nH]c2=O)n1 | -9.01
54 | O=S(=O)(N/N=C/c1cccc(OC2CSC2)c1)c1ccccc1 | 2.91
55 | O=C(NCCCN1CCCC1=O)Nc1ccc(Cl)cc1 | -8.24
56 | Cc1c(C(=O)Nc2ccc3c4c(cccc24)CC3)cccc1[N+](=O)[O-] | 13.3
57 | O=C(Nc1nc2c(s1)CCCC2)c1cc(-c2ccccc2)nc2ccccc12 | 14.1
58 | Cc1ccc(-c2cc(C(=O)Nc3nccs3)c3ccccc3n2)o1 | 12.8
59 | Cc1ccc(-c2cc(C(=O)Nc3ccc(S(=O)(=O)Nc4nccs4)cc3)c3ccccc3n2)c(C)c1 | 69.9
60 | O=C(Nc1nc2c(s1)CCCC2)c1cc(-c2ccncc2)nc2ccccc12 | 10.1
61 | O=C(Nc1nc(-c2ccc(F)c(F)c2)cs1)c1cnccn1 | 10.2
62 | O=C(Nc1nccs1)c1cc(-c2ccncc2)nc2ccccc12 | -1.16
63 | O=C(Nc1nccs1)c1cc(-c2ccccc2)nc2ccccc12 | 19
64 | Cc1csc(NC(=O)c2cnccn2)n1 | -4.5
65 | CC(C)C1(C)N=C(c2ncccc2C(=O)O)NC1=O (stereo not given) | -2.93
66 | Cc1nn(CC(=O)N2c3ccccc3NC(=O)C2(C)C)c(C)c1[N+](=O)[O-] | 0.71
67 | Cc1c(NC(=O)C(C)OC(=O)Cc2ccccc2)c(=O)n(-c2ccccc2)n1C (stereo not given) | -13.3
68 | O=C(O)Cn1nnc2ccccc21 | -9.61
69 | CC(=O)Nc1ccccc1NC(=O)c1ccc(C)c(C)c1 | -3.12
70 | Nc1c(C(=O)N/N=C/c2ccc([N+](=O)[O-])cc2)sc2nnc(-c3ccccc3)c(-c3ccccc3)c12 | -2.7
71 | O=C(NCC(O)CO)c1ccc2[nH]c3ccccc3c2c1 (stereo not given) | 1.5
72 | Cn1c(N2CCCC2)nc2c1c(=O)n(Cc1cccc(F)c1)c(=O)n2C | 2.57
73 | O=c1cc(-c2ccccc2)nc(N2CCN(Cc3ccccc3)CC2)[nH]1 | 16.3
74 | Cc1nc(N2CCN(C)CC2)c2cc(-c3ccccc3)sc2n1 | -3.54
75 | Cc1nc(N2CCOCC2)c2cc(-c3ccccc3)sc2n1 | 5.12

Row | Compound | inhibition [%]
76 | Cc1ccc(SCc2cc(=O)[nH]c(N3CCN(Cc4ccc5c(c4)OCO5)CC3)n2)cc1 | 4.26
77 | COC(=O)c1cccc(NCN2C(=O)c3ccccc3C2=O)c1 | 1.78
78 | COc1ccc(CN2CCn3nc(C(=O)NC4CC4)cc3C2=O)cc1 | 0.45
79 | CCc1nn(CC(=O)NCCN2CCN(C)CC2)c(=O)c2cc3occc3n12 | 2.11
80 | O=C(Nc1ccccc1F)C1CCCN(S(=O)(=O)c2ccccc2)C1 (stereo not given) | 1.63
81 | CC(=Nc1ccc2c(c1)nc(CO)n2C)C1=C(O)CC(C)(C)CC1=O | -0.93
82 | CC(=O)Nc1cccc(Oc2ncnc3scc(-c4ccccc4)c23)c1 | 1.97
83 | Cc1cc(=O)oc2cc(Oc3ccc([N+](=O)[O-])cc3[N+](=O)[O-])ccc12 | 51
84 | Cc1cc(=O)oc2cc(Oc3ccc(C(N)=O)cc3[N+](=O)[O-])ccc12 | -11.6
85 | CCc1cc2c(C)cc(=O)oc2cc1Oc1ncccc1[N+](=O)[O-] | 1.8
86 | Cc1cc(=O)oc2cc(Oc3ncccn3)ccc12 | -2.26
87 | CC(=O)Nc1cccc(Oc2ncnc3scc(-c4ccc(C)cc4)c23)c1 | 17.3
88 | O=C(COC(=O)CCSc1ccc(Cl)cc1)NCc1ccc(Cl)cc1 | 1.66
89 | COc1ccc(CCC(=O)N/N=C\c2cccs2)cc1 | 36.8
90 | Cc1ccc(-c2csc3nc(C(C)C)oc(=O)c23)c(C)c1 | 14.9
91 | COc1cc(C2SC(C)C(=O)N2CCc2ccccc2)cc(OC)c1OC (stereo not given) | 6.28
92 | O=C(N/C=C/c1ccccc1)Nc1ccc(Cl)cc1 | 7.4
93 | Cc1nc2ccc(NC(=O)Cc3cccc(F)c3)cc2s1 | 0.69
94 | COc1ccc(OCC(=O)Nc2nc3ccc(NC(C)=O)cc3s2)cc1 | -3.22
95 | Cc1nc2ccc(NC(=O)COc3ccccc3C)cc2s1 | 52.7
96 | CC(=O)c1ccc(OCC(=O)Nc2ccc3nc(C)sc3c2)cc1 | 56.8
97 | COc1ccc(CC(=O)Nc2ccc3nc(C)sc3c2)cc1OC | 2.65
98 | Cc1cccc(OCC(=O)Nc2ccc3nc(C)sc3c2)c1 | 89.5
99 | Cc1nc2ccc(NC(=O)COc3ccccc3)cc2s1 | 83.5
100 | COc1cc(CC(=O)Nc2ccc3nc(C)sc3c2)cc(OC)c1OC | -7.08
